# Reference: PubChem BioAssay AID2435 (The Scripps Research Institute Molecular Screening Center, 2010)
# About 1,000 (0.31%) of roughly 320,000 compounds were called active.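 Rule for the calls: active = activation above the mean of all tested compounds plus 3 SD, cutoff set per screening run (cut at about 20% in these data); inactive = the rest.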 For the sample, actives were picked, then their nearest neighbours and some compounds at random.
# Biological target: Oxytocin receptor (Homo sapiens) (UniProt P30559)
# Experiment: human OXTR agonists, primary screen, fluorescence, CHO-OTR cells, Fluo-8 calcium (AID 2435);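 note: peak over basal fluorescence ratio from a 100 s FLIPR kinetic read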
# Settings: Fluo-8 calcium fluorescence, at 3 µM, stronger effect = higher value, normalized: DMSO 0%, oxytocin 100%
# Chain of Oxytocin receptor (Homo sapiens) (P30559 whole entry, looked up): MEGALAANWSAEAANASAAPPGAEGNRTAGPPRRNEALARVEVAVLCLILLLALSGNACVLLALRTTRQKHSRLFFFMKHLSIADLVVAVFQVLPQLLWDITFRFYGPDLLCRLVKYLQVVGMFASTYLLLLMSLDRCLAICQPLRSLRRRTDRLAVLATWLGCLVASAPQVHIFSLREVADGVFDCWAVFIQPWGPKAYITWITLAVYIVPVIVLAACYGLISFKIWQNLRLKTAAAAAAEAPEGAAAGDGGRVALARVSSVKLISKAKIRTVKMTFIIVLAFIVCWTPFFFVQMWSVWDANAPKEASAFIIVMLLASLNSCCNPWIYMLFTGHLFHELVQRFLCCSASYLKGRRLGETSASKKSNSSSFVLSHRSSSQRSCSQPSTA
row,SMILES,activation
1,COc1ccc(S(=O)(=O)N(C)CC(=O)N2CCCC2)cc1,1.27% (inactive)
2,O=C(COc1ccc(Cl)cc1)NC(=S)Nc1ccccc1N1CCOCC1,-0.94% (inactive)
3,Cc1ccccc1NC(=S)NC(=O)Cc1ccc(Cl)cc1,28% (active)
4,CC(C)Oc1c(Br)cc(Br)cc1/C=N/NC(N)=S,-1.11% (inactive)
5,COc1cccc(CNCCc2c[nH]c3ccccc23)c1OCc1ccccc1F,23.9% (active)
6,Cc1ccc2oc(=O)c3cnn(CC(=O)N(Cc4ccco4)C4CCCCC4)c3c2c1,-1.36% (inactive)
7,Cc1nc(CN2CCN(C(=O)CCc3nnc(Cc4c[nH]c5ccccc45)o3)CC2)cs1,-0.27% (inactive)
8,O=C(O)c1ccc2c3c(cccc13)C(=O)N(OS(=O)(=O)c1ccccc1)C2=O,0.06% (inactive)
9,Cc1ccccc1CCNC(=O)C1CCC(=O)N(Cc2ccc(Cl)cc2)C1 (stereo not given),-1.42% (inactive)
10,Cc1ccccc1CSc1nnc(-c2ccccc2)c(=O)[nH]1,0.69% (inactive)
11,CCCCCCCCCCOC(=O)Cn1c(COc2ccc(C)cc2)[n+](C)c2ccccc21,-1.93% (inactive)
12,Cc1onc(-c2c(Cl)cccc2Cl)c1C(=O)NNC(=O)c1c(-c2c(Cl)cccc2Cl)noc1C,-1.38% (inactive)
13,O=C(CCCN1C(=O)CCC1=O)Nc1ccc(Cl)c(C(F)(F)F)c1,6.54% (inactive)
14,CC1=CC(C)(C)NC(=S)N1c1ccccc1,-0.69% (inactive)
15,Cc1cc(C)cc(OCC(=O)NC(C)c2ccccc2)c1 (stereo not given),-2.21% (inactive)
16,O=C(Cc1ccc(Cl)cc1)NC(=S)Nc1ccccc1O,55.4% (active)
17,CCOc1ccc(C2=CC(c3ccccc3)n3ncnc3N2)cc1 (stereo not given),-2.25% (inactive)
18,O=[N+]([O-])c1ccccc1N/N=C1\CCc2ccccc21,1.32% (inactive)
19,Cc1csc2nc(O)c(C(=O)NCCN3CCOCC3)c(=O)n12,0.15% (inactive)
20,COCCNC(=O)NC(=O)COC(=O)C1(c2ccc(Cl)cc2)CC1,-1.47% (inactive)
21,COCCn1c(N)c(NCc2ccccc2)c(=O)[nH]c1=O,0.2% (inactive)
22,Cc1cccn2c(=O)c(/C=C(\C#N)C(N)=O)c(N3CCCCCC3)nc12,-2.52% (inactive)
23,COc1ccc(N2C(=O)c3cccc4cccc(c34)C2=O)nn1,-0.24% (inactive)

row,SMILES,activation
1,COc1cc(OC)cc(C(=O)NCC(=O)OCC(=O)NC(C)CCc2ccccc2)c1 (stereo not given),-0.13% (inactive)
2,COc1ccc(NS(=O)(=O)c2ccc(Oc3c(C#N)cccc3C#N)cc2)cc1,21.2% (active)
3,OCCCC1CCCCN1Cc1nc(Cc2ccccc2Cl)no1 (stereo not given),1.04% (inactive)
4,CCNC(=S)NNC(=O)Cc1ccccc1,1.03% (inactive)
5,C=CCOc1cccc(C2C(C(=O)c3ccc(C)o3)=C(O)C(=O)N2c2nnc(C)s2)c1 (stereo not given),47.7% (active)
6,O=C(Cc1c(F)cccc1Cl)Nc1ncc([N+](=O)[O-])s1,8.99% (inactive)
7,Cc1c(Br)c([N+](=O)[O-])nn1CC(=O)Nc1sc2c(c1C(=O)OC(C)C)CCC(C)C2 (stereo not given),0.81% (inactive)
8,Cc1onc(-c2ccccc2)c1C(=O)NNC(=S)NC(=O)c1ccc(F)cc1,32.9% (active)
9,COc1cc(C(=O)NC2CCN(C)CC2)ccc1Nc1ncc2c(n1)N(C1CCC(O)CC1)CCC(=O)N2C (stereo not given),0.79% (inactive)
10,COc1ccc(OC)c(C(C)NC(=S)Nc2ccc(S(=O)(=O)Nc3ncccn3)cc2)c1 (stereo not given),-0.31% (inactive)
11,COc1ccc(/C=C2\SC(=S)N(CCC(=O)Nc3cccc(C(=O)O)c3)C2=O)cc1OC,-0.74% (inactive)
12,CCc1ccc2c(c1)C1(NN=C(c3ccccc3)S1)C(=O)N2 (stereo not given),-1.26% (inactive)
13,O=C(CCNC(=O)c1ccccc1)Nc1nc2ccccc2s1,2.26% (inactive)
14,O=C(CCc1ccccc1)Nc1ncc([N+](=O)[O-])s1,12.4% (inactive)
15,O=C(NCc1ccccc1)C(c1ccccc1)N(C(=O)c1csnn1)c1ccc(F)cc1 (stereo not given),1.2% (inactive)
16,COc1cc(OC)c(N2CC(C(=O)Nc3cc(Cl)ccc3N3CCOCC3)CC2=O)cc1Cl (stereo not given),10.6% (inactive)
17,CCCCC(=O)NNC(=S)NC(=O)C(c1ccccc1)c1ccccc1,68.1% (active)
18,COCC(C)NC(=O)CSc1nc2nn(-c3ccccc3)c(=O)c-2c2n1CCCCC2 (stereo not given),-0.74% (inactive)
19,COc1ccccc1OCCNCC(O)COc1cccc2[nH]c3ccccc3c12 (stereo not given),20.7% (active)
20,O=C(O)CCn1c(O)c(C=C2N=c3ccccc3=N2)sc1=S,0.13% (inactive)
21,O=C(NNC(=S)NC(=O)c1cn(-c2ccccc2)nc1-c1ccccc1)c1ccncc1,21.2% (active)
22,CCOC(=O)N1CCN(CCC(=O)Nc2ccccc2)CC1,-0.17% (inactive)
23,O=C(/C=C(O)/C=C/c1ccc(O)cc1)/C=C/c1ccc(O)cc1,99.9% (active)

row,SMILES,activation
1,CC(C)[C@H](NC(=O)N1CCn2c1nc1ccccc12)C(=O)NCc1ccc2c(c1)OCO2,-1.49% (inactive)
2,CCOc1ccc(S(=O)(=O)Nc2ccc(S(=O)(=O)Nc3cc(OC)ccc3OC)cc2)cc1,5.31% (inactive)
3,CN(C)c1ccc(C=C2C(=O)OC3(CCCC3)OC2=O)cc1,3.44% (inactive)
4,Cc1nc(-c2ccccc2)cn2c1nc1ccccc12,-2.1% (inactive)
5,CC(C)(c1ccccc1)c1ccc(OCCN)cc1,20.2% (active)
6,Cc1nn(C)cc1N1C(=O)c2cccc3c(N)ccc(c23)C1=O,70.2% (active)
7,O=C(NCc1cccnc1)C12CC3CC(CC(C3)C1)C2,-0.43% (inactive)
8,CCc1ccc(-c2nn(-c3ccccc3)cc2CSC(=N)N)cc1,24.2% (active)
9,Cc1cccc(CN2CCC(CNC(=O)Nc3ccc(F)c(Cl)c3)CC2)c1,28.2% (active)
10,CCc1noc(C)c1C(=O)NNC(=O)c1ccc(F)cc1,0.43% (inactive)
11,CN(CCc1ccccc1)C(=O)c1cccc(NC(=O)Cc2ccc([N+](=O)[O-])cc2)c1,13.1% (inactive)
12,CN(C)CC(O)COc1ccc(C(C)(C)c2ccc(OCC(O)CN(C)C)cc2)cc1 (stereo not given),1.29% (inactive)
13,O=C(C1CCCO1)N(Cc1ccccc1)c1ccccc1 (stereo not given),-1.09% (inactive)
14,Cc1cccc(OCCC(=O)Nc2cc(S(=O)(=O)N3CCCCC3)ccc2N2CCOCC2)c1,-0.97% (inactive)
15,CCOc1ncccc1C(=O)NCCc1ccc(OC)cc1,-1.34% (inactive)
16,O=c1c2ccccc2nc2n1C(CSCc1ccccc1)CS2 (stereo not given),0.87% (inactive)
17,CC1=CC=CC2=N/C(=N\S(=O)(=O)c3ccc(F)cc3F)c3ccccc3CN12,-2.27% (inactive)
18,NC(=O)C1CCN(C(=O)c2cn(-c3ccccc3)nc2-c2cccnc2)CC1,1.05% (inactive)
19,C/C(=N/NS(=O)(=O)c1ccccc1)c1ccc(NC(=O)C(F)(F)F)cc1,-0.88% (inactive)
20,CCN(Cc1ccccc1)C(=O)CSc1nc(C)cc2c1C(=O)OC2,1.04% (inactive)
21,COc1ccc(NS(=O)(=O)c2ccc(NC(=S)NC(=O)CC(C)C)cc2)cc1,22.5% (active)
22,O=C(C1CCCN1S(=O)(=O)c1ccc(Br)cc1)N1CCOCC1 (stereo not given),-0.61% (inactive)
23,CCC(C(=O)Nc1ccc2c(c1)OCCO2)c1ccccc1 (stereo not given),0.44% (inactive)

row,SMILES,activation
1,O=C(CN1C(=O)NC2(CCCCC2)C1=O)NCCc1c[nH]c2ccccc12,0.26% (inactive)
2,CCCCOc1ccc(CON(C(C)=O)C(C)=O)cc1Cl,-0.28% (inactive)
3,Cc1ccc(C)c(CN2CCC(CNC(=O)Nc3ccc(C)c(F)c3)CC2)c1,2.73% (inactive)
4,O=C(CSc1nc2[nH]ncc2c(=O)[nH]1)Nc1ccc(F)cc1,0.71% (inactive)
5,COc1ccc(C(=O)NNC(=S)NC(=O)c2ccccc2[N+](=O)[O-])cc1,-2.16% (inactive)
6,O=C(NCC1CCN(Cc2ccccc2Cl)CC1)Nc1cccc(Cl)c1,4.22% (inactive)
7,CCC(C(=O)OCC(=O)Nc1ccc(C(=O)Nc2ccc(OC)cc2)cc1)c1ccccc1 (stereo not given),5.16% (inactive)
8,CCOc1ccc(Cn2nnc(C(=O)Nc3ccc(OC)cc3OC)c2N)cc1,25.1% (active)
9,NC(=O)c1ccsc1NC(=O)COC(=O)COc1ccc(C=O)cc1,16.4% (inactive)
10,Cn1c2ccccc2c(=O)c2c(O)cccc21,-1.89% (inactive)
11,CCCc1nc2c(c(=O)c3ccccc3n2C)c(=O)n1C1CCCCCC1,52.1% (active)
12,COc1cc(NC(=O)CSC(=S)N2CCCC2)c(OC)cc1Cl,-1.55% (inactive)
13,CCc1cccc(CC)c1NC(=O)COc1ccccc1C(=O)c1cc(C#N)c(=O)n(C2CCCCC2)c1,2.32% (inactive)
14,O=C(NCc1ccncc1)C(=O)NCC1OCCN1S(=O)(=O)c1ccc(Br)cc1 (stereo not given),0.38% (inactive)
15,CC(Oc1cccc(Cl)c1)C(=O)Nc1ccc(S(=O)(=O)Nc2ncccn2)cc1 (stereo not given),1.17% (inactive)
16,CCOc1ccc(CCNC(=O)C2CCN(c3ccc(N4CCOCC4)nn3)CC2)cc1OCC,-0.01% (inactive)
17,O=C(Nc1ccc2ccccc2c1)/C(=C/c1cccc(Br)c1)NC(=O)c1ccco1,0.36% (inactive)
18,Cc1nn(C)cc1C(=O)c1ccccc1,-1.25% (inactive)
19,CN(CC(=O)Nc1ccc(OC(F)(F)F)cc1)C(=O)C1CCC1,3.13% (inactive)
20,Cc1ccccc1N1CC(C(=O)Nc2ccc(S(=O)(=O)N3CCCC3)cc2)CC1=O (stereo not given),1.72% (inactive)
21,CCS(=O)(=O)N1CCCC(C(=O)NCCCN(C)Cc2ccccc2)C1 (stereo not given),-0.22% (inactive)
